Compound activity as filed in PubChem.
CYP2C19 inh: blocks human cytochrome P450 2C19; inhibition, % at 5 µM; 96,000 compounds, 21% hits; CYP2C19 Supersomes, luciferin-H EGE luminescence, 30 min; P33261;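 active = CYP2C19 inhibition above a set limit at 5 µM in the primary screen, cut at about 50% in these data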
Target sequence (P33261 whole entry, looked up): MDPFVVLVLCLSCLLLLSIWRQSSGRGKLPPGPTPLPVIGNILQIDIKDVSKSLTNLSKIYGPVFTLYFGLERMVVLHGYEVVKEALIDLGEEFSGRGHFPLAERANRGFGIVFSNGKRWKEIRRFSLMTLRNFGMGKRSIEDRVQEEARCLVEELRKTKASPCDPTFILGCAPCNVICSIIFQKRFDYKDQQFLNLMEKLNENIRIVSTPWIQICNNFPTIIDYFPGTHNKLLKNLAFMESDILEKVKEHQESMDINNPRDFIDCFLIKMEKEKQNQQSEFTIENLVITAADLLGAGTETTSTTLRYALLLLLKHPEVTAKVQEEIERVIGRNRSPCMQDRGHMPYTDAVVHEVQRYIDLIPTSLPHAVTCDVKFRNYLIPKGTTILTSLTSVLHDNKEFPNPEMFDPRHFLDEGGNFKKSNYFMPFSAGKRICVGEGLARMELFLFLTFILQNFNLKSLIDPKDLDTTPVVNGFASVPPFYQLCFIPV
cytoskel mod: cytoskeleton assembly modification; 91,000 compounds, 0.18% hits; inhibition, % at 2 µM; HUVEC TNFa F-actin phalloidin imaging, high content;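 active = inhibition above the batch mean plus 3 SD and confirmed as a hit by visual image inspection, cut at about 30% in these data, passing the limit was not always enough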
CYP2C9 inh: human CYP2C9 inhibition | inhibition, % at 5 µM | CYP2C9 Supersomes, luciferin-H conversion, luminescence | AID 777 | 96,000 compounds, 20% hits | P11712;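 active = blocking of liver enzyme CYP2C9 beyond about 50% at 5 µM, limit read from the data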
CYP2C9 activ: increases human cytochrome P450 2C9 activity. P11712. AID 1024. recombinant CYP2C9, luciferin-H conversion, luminescence; stronger effect = higher value; factor 1 = untreated enzyme, 0 = blocked. activation factor at 5 µM. 96,000 compounds, 1.4% hits;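 active = activation factor of 2 or more for CYP2C9 at a 5 µM dose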
CYP2C19 activ: activators of human cytochrome P450 2C19; P33261; AID 1025; recombinant CYP2C19, luciferin-H EGE luminescence; stronger effect = higher value; 0 = fully inhibited enzyme, 1 = untreated enzyme; activation factor at 5 µM; 96,000 tested, under 10 active;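 active = activation factor of at least 2 at 5 µM in the primary screen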
E-sel TNF inh: blocks E-selectin expression induced by TNF alpha | HUVEC TNFa-induced E-selectin immunofluorescence, high content | inhibition, % at 2 µM | 120,000 compounds, 0.71% hits;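 active = inhibition above the batch mean plus 3 SD, and confirmed as a hit on visual image review, cut at about 43% in these data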
Numbers stand for hits; n = inactive; x = not tested or not shown. Shown are actives, neighbours in structure and some others; about 22% of the full set was active somewhere.

SMILES	CYP2C19 inh	cytoskel mod	CYP2C9 inh	CYP2C9 activ	CYP2C19 activ	E-sel TNF inh
CCn1cnc2sc(C(=O)Oc3ccc(Br)cc3)c(C)c2c1=O	x	x	x	x	x	n
COc1ccccc1N1CCN(C(CNC(=O)C2CCCCC2)c2cccnc2)CC1 (stereo not given)	n	x	n	n	n	n
Cc1ccc2c(CN3CCN(S(=O)(=O)c4ccc5c(c4)OCCO5)CC3)cc(=O)oc2c1C	71.3	n	70.3	n	n	x
Cc1nc2sc(C(c3cccc(F)c3)N3CCC(C)CC3)c(O)n2n1 (stereo not given)	80	n	n	n	n	n
O=C(COC(=O)c1ccco1)NCc1ccccc1Cl	x	x	x	x	x	n
COc1ccc(N(C(=O)/C=C/C(=O)Nc2cc(C)on2)C(C(=O)NC2CCCC2)c2ccccc2C)cc1 (stereo not given)	x	x	x	x	x	n
Cc1cccc(C)c1OCC(O)CNS(=O)(=O)c1ccccc1C(=O)N1CCCCC1 (stereo not given)	x	n	x	x	x	n
COc1ccc(N(CC(=O)NCCSCc2ccco2)S(=O)(=O)c2ccccc2)cc1	x	x	x	x	x	n
CCOC(=O)C1CCCN(C(=S)Nc2cc(C)cc(C)c2)C1 (stereo not given)	70	n	n	n	n	n
O=Cc1s/c(=N\S(=O)(=O)c2ccccc2)n(CCCCl)c1Cl	x	x	x	x	x	72
CCCNC(=O)NC(C(=O)OC)C12CC3CC(CC(C3)C1)C2 (stereo not given)	69	n	n	n	n	n
N#Cc1cc2c(nc1SCC(=O)Nc1nccs1)CCCCC2	n	n	54	n	n	n
COc1ccc(CNn2c(-c3cccc(C)c3)nc3ccccc3c2=O)cc1OC	81	n	n	n	n	n
c1cncc(-c2nnc3sc(C4CCCCC4)nn23)c1	94	n	n	n	n	n
COCCCn1c(SCc2cccc(C(F)(F)F)c2)nc2cc(OC)c(OC)cc2c1=N	n	n	82	n	n	n
Cc1sc(NC(=O)C(C)C)c(C(=O)Nc2ccccc2)c1C	n	n	n	n	n	n
C=CCSc1nc2ccccc2n1C(=O)/C=C/c1cc(OC)c(OC)c(OC)c1	55	n	78	n	n	66
CCC(c1nnnn1C(C)(C)C)N1CCN(C2CCCC2)CC1 (stereo not given)	n	n	n	n	n	n
O=C(COC(=O)Cc1ccc(S(=O)(=O)N2CCOCC2)s1)NCc1ccc(Cl)cc1	73	n	86	n	n	x
Cc1ccc(Oc2nn[nH]n2)cc1	n	n	70	n	n	n
Cn1ccnc1SCC(=O)Nc1cccc([N+](=O)[O-])c1	x	x	x	x	x	n
COC(=O)c1[nH]c2ccc(Br)cc2c1NC(=O)CN1CCCCC1CCO (stereo not given)	n	n	n	n	n	x
Cc1nn(-c2ccccc2)c(C)c1/C=N/NC(=O)c1cc(-c2ccccc2)n[nH]1	70	n	86	n	n	n
COCCNC(=O)c1onc(CSc2ccccc2)c1C(=O)O	n	n	n	n	n	n
CCCCNC(=O)CCn1c(=O)c2ccccc2n(CC(=O)N2CC(C)CC(C)C2)c1=O (stereo not given)	n	n	95	n	n	n
SMILES	CYP2C19 inh	cytoskel mod	CYP2C9 inh	CYP2C9 activ	CYP2C19 activ	E-sel TNF inh
COC(=O)C(C)Sc1nnc(-c2ccncc2)o1 (stereo not given)	89	n	n	n	n	n
CCOC(=O)Nc1ccc([N+](=O)[O-])cc1C	x	x	x	x	x	n
CCN(CC)C(=O)COc1cccc2ccccc12	93.0	x	n	3.7	n	n
CCn1c(SCC(=O)c2cccs2)nnc1-c1cccs1	98	n	n	n	n	x
CSc1nc(N)nc(SCC(=O)OC(C)C)c1C#N	n	n	57	n	n	n
O=C(C1CCCN(Cc2cccnc2)C1)N1CCCCC1 (stereo not given)	n	n	n	n	n	n
O=C(CSc1ncccc1C(=O)O)NCc1ccc(F)cc1	n	n	n	n	n	n
COc1ccc(C(=O)CSc2ncn[nH]2)cc1OC	n	n	n	n	n	n
N#Cc1c(-c2ccccc2)c(-c2ccccc2)nn(CC(=O)NNC(=O)Nc2ccc(Cl)c(Cl)c2)c1=O	n	n	62	n	n	n
CCN(CC)S(=O)(=O)c1ccc2c(c1)c(=O)c(C(=O)NCc1cccs1)cn2C	x	x	x	x	x	n
Cc1ccc(CNC(=O)CCS(=O)(=O)c2cccc3nonc23)cc1	n	x	n	n	n	n
c1ccc(-c2csc(Nc3cccnc3)n2)nc1	67	n	68	n	n	n
O=C(CSc1nnc(-c2cccs2)o1)OCc1ccccc1	n	x	n	n	n	x
Cc1cccc(NC(=O)CCc2ccc(C)o2)c1	90	n	n	n	n	n
O=C1COc2ccc(C(=O)c3ccccc3C(=O)NCc3ccco3)cc2N1	67	n	n	n	n	n
CCSc1nc2cc(OC)c(OC)cc2c(=O)n1CC	n	n	52	n	n	n
COc1ccc(CCN2C(=O)C(O)=C(C(C)=O)C2c2ccccc2OC)cc1OC (stereo not given)	n	n	n	n	n	x
COCCOCCOCCC(=O)NC1CC2CCC1(C)C2(C)C (stereo not given)	n	n	n	n	n	x
Cc1ccc(OCC(=O)Nc2ccc(S(=O)(=O)N3CCN(C)CC3)cc2)cc1	x	n	x	x	x	n
c1ccc(Cn2nnnc2C(c2ccncc2)N2CCOCC2)cc1 (stereo not given)	n	n	n	n	n	n
Cc1cc(C)nc(N2CCC(C(=O)Nc3ccc(Oc4ccccc4)cc3)CC2)n1	n	n	n	n	n	n
COc1ccc(S(=O)(=O)n2cnc3cc(C)c(C)cc32)cc1	96	n	87	n	n	n
CCOc1ccc(CN2CCN(C(=O)c3cccc(F)c3)CC2)cc1	x	n	x	x	x	n
CCC(c1nnnn1Cc1cccs1)N1CCN(c2nc3ccccc3s2)CC1 (stereo not given)	n	x	n	n	n	n
CCOc1ccc(NC(=O)N2CCC(n3nnc4ccccc43)CC2)cc1	x	x	x	x	x	n
SMILES	CYP2C19 inh	cytoskel mod	CYP2C9 inh	CYP2C9 activ	CYP2C19 activ	E-sel TNF inh
Cc1ccc(S(=O)(=O)N2CCN(Cc3nc4ccccc4[nH]3)CC2)cc1C	n	n	n	n	n	n
CCOc1cc(S(=O)(=O)NCCc2ccc(OC)c(OC)c2)c(OCC)cc1-n1cnnn1	n	x	76	n	n	n
CCN(CC)S(=O)(=O)c1ccc(N2CCOCC2)c(NC(=O)c2ccccc2F)c1	x	x	x	x	x	n
CCOC(=O)NC1(C(F)(F)F)C(=O)NC(C)=C1C#N (stereo not given)	x	n	x	x	x	n
Cc1cccc2cc(CN(C(=O)c3cnccn3)C3CCCCC3)c(Cl)nc12	n	n	n	n	n	n
Cc1ccc(Nc2nc3c([nH]2)c(=O)n(C)c(=O)n3C)cc1	n	n	59.5	n	n	n
O=C(Cn1c(=O)oc2cc(S(=O)(=O)N3CCCC3)ccc21)NCc1ccccn1	n	x	n	n	n	n
CCn1cnc2cc(NCc3nc4ccccc4n3C)ccc21	93	n	n	n	n	n
